Data on ten compounds can be found in PubChem BioAssay (NCI).

Each structure is given as a SMILES string. The panel holds about 83,000 compounds, 20% with a hit somewhere; the sample as a whole holds those more often.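 Plates (96-well) were seeded with cells, treated with compound at one concentration, and incubated for 48 hours before percent growth was determined.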 Values without a mark were called inactive. Calls of active or inactive are those of the source. How the source made its calls: active means growth percent below 10; inactive means the rest.

Common to all, as to assay: NCI-60 one-dose screen, 48 h (100 = growth as untreated, 0 = no growth, -100 = all killed)
For one assay, the system named is OVCAR-8 ovarian. The following applies: 10 µM unless noted.
In another assay the test system is OVCAR-5 ovarian. The following applies: 10 µM unless noted.
For a further assay, the system named is OVCAR-4 ovarian. To be noted: 10 µM unless noted.
Another assay relates to SK-OV-3 ovarian. To be noted: 10 µM unless noted.
The next assay concerns IGROV1 ovarian. To be noted: 10 µM unless noted.
The test system of the next assay is OVCAR-3 ovarian. To be noted: 10 µM unless noted.
The subject of the next assay is HS 578T breast. To be noted: 10 µM unless noted.
The subject of another assay is NCI/ADR-RES ovarian. The following applies: 10 µM unless noted.
In another assay the test system is T-47D breast. To be noted: 10 µM unless noted.
The subject of the next assay is BT-549 breast. The following applies: 10 µM unless noted.
The subject of another assay is MDA-MB-435 melanoma. To be noted: 10 µM unless noted.
For the next assay, the system named is SW-620 colon. To be noted: 10 µM unless noted.
The next assay deals with MCF7 breast. The following applies: 10 µM.
The next assay deals with HCT-116 colon. The following applies: 10 µM unless noted.
In another assay the test system is HCC-2998 colon. To be noted: 10 µM unless noted.
For a further assay, the system named is KM12 colon. To be noted: 10 µM unless noted.
Another assay relates to RPMI-8226 leukemia. To be noted: 10 µM unless noted.

Regarding `CN(C)CCCNCc1ccc(-c2ccc(F)c(Cl)c2)o1`, the growth is 59.3% in the assay on OVCAR-8 ovarian; 65.3% with OVCAR-5 ovarian; 59.6% with OVCAR-4 ovarian; 73.1% in the assay with SK-OV-3 ovarian; 31.6% with IGROV1 ovarian; 34.3% with OVCAR-3 ovarian. Moreover, the growth was 57.6% in the assay on HS 578T breast; 53.8% in the assay on NCI/ADR-RES ovarian; 23.2% with T-47D breast; 76.6% with BT-549 breast; -41.6% (active) with MDA-MB-435 melanoma; -45% (active) in the assay on SW-620 colon. Further, the growth with MCF7 breast is -33% (active); with HCT-116 colon it was 12.3%; in the assay with HCC-2998 colon, -90.2% (active); with KM12 colon, -19.9% (active).
Regarding `O=C1c2cc(Cl)ccc2Oc2cc([N+](=O)[O-])ccc2N1c1ccc(F)cc1F`, the growth in the assay on RPMI-8226 leukemia was 87.6%; in the assay with OVCAR-5 ovarian, 100%; with SK-OV-3 ovarian, 111%; in the assay on IGROV1 ovarian it was 75.9%; in the assay with OVCAR-3 ovarian, 106%; with HS 578T breast it was 87.2%. For the same compound, the growth was 72% in the assay on T-47D breast; 93.4% with MDA-MB-435 melanoma; 85.9% in the assay with SW-620 colon; 86.6% with MCF7 breast; 79.7% with HCT-116 colon; 115% in the assay on HCC-2998 colon. In the assay on KM12 colon, the growth is 94.6%.
Take `CCOC(=O)C1(Cc2ccccc2)CCN(Cc2cccc(OC)c2O)CC1`: the growth in the assay with OVCAR-8 ovarian was 3.17% (active); with OVCAR-5 ovarian, 42.4%; in the assay on OVCAR-4 ovarian it was 17.2%; in the assay with SK-OV-3 ovarian, 17.5%; in the assay on IGROV1 ovarian, -8.64% (active); in the assay on OVCAR-3 ovarian, 22.8%. Further, the growth in the assay on HS 578T breast is 28.6%; in the assay on NCI/ADR-RES ovarian, 6.98% (active); with T-47D breast, 17.2%; in the assay with BT-549 breast it was 50.4%; with MDA-MB-435 melanoma it was 20.1%; with SW-620 colon it was 20.9%. The growth was 13.9% in the assay on MCF7 breast, 21% in the assay on HCT-116 colon, 11.9% with HCC-2998 colon and 22.2% in the assay on KM12 colon.
For `NS(=O)(=O)c1ccc(CCN=C=S)cc1`, the growth in the assay on OVCAR-8 ovarian is 30.1%; in the assay on OVCAR-5 ovarian, 85.5%; with OVCAR-4 ovarian it was 42.8%; with SK-OV-3 ovarian, 122%; in the assay with IGROV1 ovarian, 25.6%; with OVCAR-3 ovarian, -18.6% (active). Moreover, the growth with HS 578T breast is 39.7%; in the assay with NCI/ADR-RES ovarian, 83.6%; in the assay with BT-549 breast, 63.8%; with MDA-MB-435 melanoma, 27.9%; with SW-620 colon it was -22.9% (active); in the assay on MCF7 breast, 2.99% (active). Also, the growth is 0.727% (active) in the assay with HCT-116 colon, 81.1% in the assay with HCC-2998 colon and 8.37% (active) in the assay with KM12 colon.
On to `CCOC(=O)CSc1c(-c2ccccc2)c2cc(Cl)ccc2[nH]c1=O`, for which the growth in the assay on OVCAR-8 ovarian is 115%; in the assay with OVCAR-5 ovarian, 105%; in the assay with OVCAR-4 ovarian it was 89.1%; in the assay with SK-OV-3 ovarian, 107%; in the assay with IGROV1 ovarian, 99.1%; in the assay on OVCAR-3 ovarian, 106%. The growth with HS 578T breast is 84.2%; in the assay on T-47D breast it was 98.1%; with BT-549 breast, 103%; with MDA-MB-435 melanoma it was 99.8%; in the assay with SW-620 colon, 102%; with MCF7 breast, 93.3%. In addition, the growth in the assay on HCT-116 colon is 92.1%; with HCC-2998 colon, 103%; in the assay on KM12 colon, 98.1%.
Regarding `Cc1ccc(CN2CCC(C(=O)Nc3ccc(-c4cc5ccccc5[nH]4)cc3)CC2)o1`, the growth was 20.5% in the assay with RPMI-8226 leukemia; 98.1% with OVCAR-5 ovarian; 107% in the assay on SK-OV-3 ovarian; 61% with IGROV1 ovarian; 49.4% with OVCAR-3 ovarian; 67% in the assay with HS 578T breast. The growth with NCI/ADR-RES ovarian is 44.3%; in the assay on T-47D breast it was 92.1%; with BT-549 breast, 72.5%; in the assay with MDA-MB-435 melanoma, 58.9%; with SW-620 colon, 66%; in the assay with MCF7 breast, 64.1%. For the same compound, the growth in the assay on HCT-116 colon was 49.9%; with KM12 colon, 24.4%.
Consider `CCOC(=O)c1c2c(c(C)n1Cc1ccc(OC)cc1)-c1oncc1CC2`, for which the growth is 88.3% in the assay with OVCAR-8 ovarian; 81.7% in the assay on OVCAR-5 ovarian; 89.6% with OVCAR-4 ovarian; 105% in the assay with SK-OV-3 ovarian; 80.8% in the assay on IGROV1 ovarian; 98.5% with OVCAR-3 ovarian. Moreover, the growth is 69.7% in the assay with HS 578T breast; 85.8% in the assay with NCI/ADR-RES ovarian; 90.5% with T-47D breast; 120% in the assay with MDA-MB-435 melanoma; 96.4% with SW-620 colon; 97.5% with MCF7 breast. The values for the growth in the assay with HCT-116 colon, in the assay with HCC-2998 colon and in the assay on KM12 colon were 80.2%, 106% and 87.9%, respectively.
Turning to `CCOC(=O)c1sc(-c2ccc(OS(=O)(=O)c3ccc(Br)s3)c(C=O)c2)nc1C`, the growth with OVCAR-8 ovarian was 3.64% (active); with OVCAR-5 ovarian, 61.2%; in the assay with OVCAR-4 ovarian, 7.2% (active); with SK-OV-3 ovarian it was 97.2%; in the assay with IGROV1 ovarian, 3.38% (active); with OVCAR-3 ovarian it was -1.81% (active). Also, the growth with HS 578T breast is 27.6%; with NCI/ADR-RES ovarian, -8.08% (active); in the assay on T-47D breast it was 30.8%; in the assay on BT-549 breast it was 9.16% (active); in the assay with MDA-MB-435 melanoma, -12.1% (active); with SW-620 colon it was 7.65% (active). The growth in the assay on MCF7 breast was 0.976% (active); in the assay with HCT-116 colon, 2.52% (active); in the assay with HCC-2998 colon, 82.5%; with KM12 colon, 6.21% (active).
As for `O=C(CSc1ncccc1C(=O)O)Nc1ccc(Oc2ccccc2)cc1`, the growth was 103% in the assay with OVCAR-8 ovarian; 108% in the assay on OVCAR-5 ovarian; 89.4% in the assay with OVCAR-4 ovarian; 100% with SK-OV-3 ovarian; 104% in the assay with IGROV1 ovarian; 109% with OVCAR-3 ovarian. In addition, the growth in the assay with HS 578T breast is 92%; in the assay with NCI/ADR-RES ovarian, 100%; with T-47D breast, 103%; in the assay on BT-549 breast, 97.8%; in the assay on MDA-MB-435 melanoma, 105%; with SW-620 colon, 91.9%. The growth is 91.5% with MCF7 breast, 96.9% in the assay with HCT-116 colon, 102% in the assay on HCC-2998 colon and 110% in the assay on KM12 colon.
Regarding `O=C(Nc1ccc(Cl)cc1F)c1cc(Br)ccc1O`, the growth in the assay on OVCAR-8 ovarian was 9.53% (active); with OVCAR-5 ovarian, 22%; with OVCAR-4 ovarian, 14.4%; in the assay with SK-OV-3 ovarian, -0.537% (active); in the assay with IGROV1 ovarian it was 19.5%; in the assay with OVCAR-3 ovarian, 9.61% (active). Further, the growth in the assay with HS 578T breast is 1.54% (active); in the assay with NCI/ADR-RES ovarian it was 7.03% (active); in the assay on T-47D breast, -14% (active); in the assay on MDA-MB-435 melanoma, 0.322% (active); in the assay with SW-620 colon it was 11.4%; in the assay with MCF7 breast it was 4% (active). In addition, the growth with HCT-116 colon is 5.79% (active); with HCC-2998 colon, 16.7%; with KM12 colon, 0.131% (active).
